Results on one compound are retold here after PubChem BioAssay AID2284172 (EPA ToxCast).

Each structure is given as a SMILES string. Active and inactive are the calls of the source. How the source made its calls: active means hit-call score of the fitted dose curve at least 0.9, where 1 is the maximum; inactive means score below 0.9.

For the experiment, the target named is rat Cav1.2 (L-type), conducted at France lab site, Cacna1a (gene 25398) (UniProt P54282). Nature of the experiment: ERF_FR_IC_rCACNA1C_Dihydropyridine: Eurofins (ERF) Calcium Ion Channel Binding (Dihydropyridine Site) LeadHunter Assay for rat Cav1.2 (L-type), conducted at France lab site. Here is the method: ERF_FR_IC_rCACNA1C_Dihydropyridine is a biochemical, single-readout assay that uses extracted gene-proteins in a cell-free assay. Measurements were taken 1.5 hour after chemical dosing in a 96-well plate. See Cav1.2 (L-type) Rat Calcium Ion Channel Binding (Dihydropyridine Site) Assay, Cerep.ERF_FR_IC_rCACNA1C_Dihydropyridine is an assay component calculated from the ERF_FR_IC_rCACNA1C_Dihydropyridine assay. It is designed to measure radioligand binding using a type of binding reporter as detected by scintillation counting with radiometry technology.Data from the assay component ERF_FR_IC_rCACNA1C_Dihydropyridine was analyzed at the assay endpoint, ERF_FR_IC_rCACNA1C_Dihydropyridine, in the positive analysis fitting direction relative to DMSO as the negative control and baseline of activity. Using a type of binding reporter, loss-of-signal activity can be used to understand changes in binding as they relate to gene CACNA1C. To generalize the intended target to other relatable targets, this assay endpoint is annotated to the ion channel intended target family, where the subfamily is voltage gated (Calcium).
Rat brain cells are incubated for 90 minutes at room temprature with [3H]nitrendipine (0.25 nM) ligand and Nitrendipine as control inhibitor. Test Sample Requirements: Minimum for 1) Screen: 60 ul of 10 mM stock -OR- 1 mg (pre-weighed) for 10 uM final testing. […]

Sequence of rat Cav1.2 (L-type), conducted at France lab site, Cacna1a (gene 25398) (P54282 whole entry, looked up): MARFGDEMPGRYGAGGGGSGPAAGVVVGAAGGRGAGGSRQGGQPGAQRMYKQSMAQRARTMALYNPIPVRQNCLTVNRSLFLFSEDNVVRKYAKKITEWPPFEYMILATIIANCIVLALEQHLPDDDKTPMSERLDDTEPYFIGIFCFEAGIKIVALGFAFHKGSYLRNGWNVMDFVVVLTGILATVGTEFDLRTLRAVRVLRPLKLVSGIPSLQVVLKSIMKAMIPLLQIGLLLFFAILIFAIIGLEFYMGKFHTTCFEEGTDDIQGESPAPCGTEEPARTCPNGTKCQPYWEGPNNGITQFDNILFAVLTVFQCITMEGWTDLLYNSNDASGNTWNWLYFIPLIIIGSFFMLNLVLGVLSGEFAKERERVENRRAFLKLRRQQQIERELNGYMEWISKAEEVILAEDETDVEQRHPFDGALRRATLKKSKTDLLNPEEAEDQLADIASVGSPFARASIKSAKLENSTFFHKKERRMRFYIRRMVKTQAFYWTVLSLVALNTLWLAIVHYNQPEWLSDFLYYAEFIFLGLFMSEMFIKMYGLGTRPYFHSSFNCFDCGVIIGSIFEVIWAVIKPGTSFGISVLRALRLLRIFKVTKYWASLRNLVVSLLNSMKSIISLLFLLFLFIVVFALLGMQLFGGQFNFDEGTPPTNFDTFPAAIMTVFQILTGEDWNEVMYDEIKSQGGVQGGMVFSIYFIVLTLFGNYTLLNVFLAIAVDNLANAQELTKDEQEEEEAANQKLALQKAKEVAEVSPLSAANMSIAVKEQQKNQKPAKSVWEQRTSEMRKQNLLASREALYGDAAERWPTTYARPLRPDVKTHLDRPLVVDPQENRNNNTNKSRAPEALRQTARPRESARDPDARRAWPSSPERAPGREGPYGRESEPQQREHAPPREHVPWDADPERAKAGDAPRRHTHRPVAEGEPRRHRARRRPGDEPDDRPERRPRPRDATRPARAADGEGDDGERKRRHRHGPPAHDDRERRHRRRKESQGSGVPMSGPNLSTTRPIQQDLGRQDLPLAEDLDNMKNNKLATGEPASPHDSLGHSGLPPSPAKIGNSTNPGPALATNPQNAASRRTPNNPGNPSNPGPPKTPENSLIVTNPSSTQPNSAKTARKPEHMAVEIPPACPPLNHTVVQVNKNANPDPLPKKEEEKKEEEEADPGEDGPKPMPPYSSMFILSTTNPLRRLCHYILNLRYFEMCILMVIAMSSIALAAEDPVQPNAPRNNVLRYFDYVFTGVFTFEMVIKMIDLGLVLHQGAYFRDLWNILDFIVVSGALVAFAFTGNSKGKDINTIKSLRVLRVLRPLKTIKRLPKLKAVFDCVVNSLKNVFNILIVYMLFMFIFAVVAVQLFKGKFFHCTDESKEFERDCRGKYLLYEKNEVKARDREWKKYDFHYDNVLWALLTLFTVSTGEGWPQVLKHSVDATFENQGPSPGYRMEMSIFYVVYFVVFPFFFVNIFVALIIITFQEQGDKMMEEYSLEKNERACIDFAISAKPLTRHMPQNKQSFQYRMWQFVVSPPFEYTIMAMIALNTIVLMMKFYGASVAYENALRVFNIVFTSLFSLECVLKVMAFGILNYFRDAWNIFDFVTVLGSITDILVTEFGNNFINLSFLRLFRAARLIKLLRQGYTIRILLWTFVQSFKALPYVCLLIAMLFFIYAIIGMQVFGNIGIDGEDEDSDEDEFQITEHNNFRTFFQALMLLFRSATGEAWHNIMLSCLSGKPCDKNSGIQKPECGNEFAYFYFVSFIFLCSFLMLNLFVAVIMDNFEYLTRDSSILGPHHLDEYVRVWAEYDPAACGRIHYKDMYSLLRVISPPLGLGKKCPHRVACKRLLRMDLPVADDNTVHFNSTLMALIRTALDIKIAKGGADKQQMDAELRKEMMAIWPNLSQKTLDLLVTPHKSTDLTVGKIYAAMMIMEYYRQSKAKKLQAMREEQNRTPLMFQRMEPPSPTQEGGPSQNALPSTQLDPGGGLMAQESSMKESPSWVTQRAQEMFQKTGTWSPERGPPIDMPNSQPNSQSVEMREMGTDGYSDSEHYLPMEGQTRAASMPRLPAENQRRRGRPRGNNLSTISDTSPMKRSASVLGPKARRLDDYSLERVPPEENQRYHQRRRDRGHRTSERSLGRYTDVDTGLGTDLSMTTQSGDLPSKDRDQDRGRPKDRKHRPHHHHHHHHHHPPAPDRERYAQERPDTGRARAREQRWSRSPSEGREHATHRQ

For `CCCCC[C@H](O)CC(=O)CCc1ccc(O)c(OC)c1`, the outcome was inactive.
